Screening data as filed in PubChem BioAssay.
D2 PAM-1: human D2 receptor positive allosteric modulation; P14416; 360,000 tested, 0.23% active; DiscoveRx D2 beta-arrestin cells, luminescence, 90 min; 100% = 57 uM dopamine signal; potentiation, % (no concentration beside the values); in the data active = potentiation above about 50%; inconclusive = mostly about 30% to 49%
Target sequence (P14416 whole entry, looked up): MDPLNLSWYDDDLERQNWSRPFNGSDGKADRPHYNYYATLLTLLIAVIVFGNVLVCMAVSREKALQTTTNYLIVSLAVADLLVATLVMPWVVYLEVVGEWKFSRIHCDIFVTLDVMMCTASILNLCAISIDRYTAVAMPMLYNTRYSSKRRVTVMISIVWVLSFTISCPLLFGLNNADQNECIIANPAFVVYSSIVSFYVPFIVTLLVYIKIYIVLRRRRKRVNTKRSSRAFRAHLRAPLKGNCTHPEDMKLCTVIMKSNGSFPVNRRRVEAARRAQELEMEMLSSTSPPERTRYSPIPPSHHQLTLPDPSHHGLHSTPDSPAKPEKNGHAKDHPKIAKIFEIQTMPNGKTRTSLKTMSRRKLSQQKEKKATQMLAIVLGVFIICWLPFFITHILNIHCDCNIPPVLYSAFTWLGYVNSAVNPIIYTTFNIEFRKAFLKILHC
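PathHunter D2 cells, attached overnight at 37 deg C, received compound in DMSO plus dopamine at EC20 (50 nM final) for 90 min at 37 deg C. Beta-arrestin recruitment was read as luminescence after 1 h with detection reagent at ambient temperature.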
D2 ag-1: activates the human D2 dopamine receptor | P14416 | HEK293 T-REx D2 cells, calcium flux agonist mode | activation, % at 2 µM | 340,000 tested, 0.53% active | AID 485358;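 active = activation over 3 SD above normal in the single-dose calcium agonist read, cut at about 30% in these data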; also: 0% is about no effect
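Tetracycline-induced HEK293 Trex cells with D2 receptor force-coupled to calcium signaling, plated overnight at 30 C and loaded with no-wash calcium dye. Calcium flux read kinetically for 180 s after compound addition; responses flag agonists.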
D2 PAM-2: positive allosteric modulators of human D2 dopamine receptor; AID 485347; HEK293 T-REx D2, calcium flux, EC20 dopamine potentiation; P14416; potentiation, % at 10 µM; 340,000 tested, 0.34% active;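 active = potentiation over 3 SD above the plate norm, cut at about 30% in these data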; also: 0% is about no effect
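Tetracycline-induced HEK293 T-REx cells force-coupled to calcium signalling expressed D2; compounds were pin-added after a 10 s baseline, read kinetically 180 s, then an EC20 dopamine challenge followed with a further 180 s calcium read.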
D2 ag-2: human D2 receptor agonism in beta-arrestin assay; P14416; DiscoveRx PathHunter D2 beta-arrestin, luminescence, 90 min; 100% = 57 uM dopamine signal; activation, % (test concentration not listed); 360,000 tested, 0.084% active; in the data active = activation above about 40%; inconclusive = between about 15% and that limit
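Agonist mode: compounds alone added to overnight-plated D2 PathHunter cells for 90 min at 37 C, with 57 uM final dopamine (EC100) defining full response. Beta-arrestin recruitment detected by chemiluminescent reagent, read after 1 h at ambient temperature.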
D2 antag: antagonists of human D2 dopamine receptor; HEK293 TREx D2 cells, calcium flux, dopamine EC80; AID 485344; 340,000 tested, 2% active; inhibition, % at 10 µM; P14416; in the data active = inhibition above about 30%; inactive = below that, where a call was filed; also: 0% is about no effect
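Dopamine at EC80 is the agonist stimulus; test compounds precede it by 180 s. Calcium flux read kinetically in a force-coupled, inducible HEK293 T-REx D2 cell line.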
The depositor's hits bear a star; ? = inconclusive; / = no result given. This is a sample that favours compounds with a hit; in the whole collection about 2.4% have one here.

SMILES	D2 PAM-1	D2 ag-1	D2 PAM-2	D2 ag-2	D2 antag
CCCN(C(=O)Cn1cnc2sc(C)c(S(=O)(=O)N3CCN(c4ncccn4)CC3)c2c1=O)c1cccc(C)c1	/	1	-3	/	/
O=c1[nH]c(Nc2ccc3c(c2)OCCO3)nnc1Cc1ccccc1	-14	0	2	-2	49*
COc1ccc(CCNC(=O)C2CCCN(c3nc4c(C)cc(C)cc4s3)C2)cc1OC (stereo unspecified)	/	/	-12	/	/
CC1CN(CCCSc2ccc(Cl)cc2)CC(C)O1 (stereo unspecified)	-23	-2	-21	-2	11
Cc1ccc2nc(CN3CCN(S(=O)(=O)c4ccc(F)cc4)CC3)oc2c1	/	-2	0	/	/
COc1ccc(C(C(=O)NC2CCCC2)N(CCC(C)C)C(=O)CCC(=O)Nc2cc(C)on2)cc1 (stereo unspecified)	2	-1	3	2	35*
CCN(C(=O)CSc1nc2ccccc2n1Cc1ccc(F)cc1Cl)c1ccccc1	/	1	8	/	/
FC(F)(F)c1cccc(OCCN2CCN(Cc3ccccc3)CC2)c1	-44	1	-20	-2	82*
COc1ccccc1C(=O)NNC(=O)c1ccc2ccccc2c1	67*	-1	1	0	1
CCCCn1c(=O)c2c(nc3n2CCCN3Cc2ccccc2)n(C)c1=O	0	6	8	0	34*
CCOc1ccc(Cc2onc3c2C(=O)CCC3)cc1OCC	-3	4	-7	-3	4
COc1ccccc1C(=O)NC1(C(F)(F)F)C(=O)Nc2c1c(=O)[nH]c(=O)n2-c1ccccc1 (stereo unspecified)	/	0	-13	/	/
COc1ccc(/C(C)=N/NC(=O)c2nnn(-c3nonc3N)c2-c2ccccc2)cc1	-5	31*	17	-1	6
CC(C)C(NS(=O)(=O)c1ccc2c(c1)oc(=O)n2C)C(=O)N1CCN(C2CCCCC2)CC1 (stereo unspecified)	-3	1	2	-1	31*
CCc1nnc(SCc2cccc(Cl)c2)c2cc3sccc3n12	/	/	13	/	/
CCOc1ccccc1N1CCN(Cc2cn[nH]c2-c2ccc(F)cc2)CC1	-4	22	-22	-2	81*
CCOc1ccccc1OCCNC1CCCC1	-17	1	-51	-3	62*
O=C(c1cc2nc(-c3cccs3)cc(C(F)(F)Cl)n2n1)N1CCCc2ccccc21	-6	0	13	-5	19
CCOc1ccc(NC(=O)CN(c2ccc(OC)c(OC)c2)S(=O)(=O)c2ccc(C)cc2)cc1	-5	1	4	-6	55*
Cc1cc(NC(=O)CCS(=O)(=O)c2nc(-c3ccccc3)cc(C(F)(F)F)n2)no1	-19	1	38*	-7	13
C=CCn1c(-c2ccc(OC)c(OC)c2)n[nH]c1=S	-13	1	18	-1	-17
O=S(=O)(Cc1ccc(Cl)cc1)c1ccccc1-c1nnc(-c2ccccc2)o1	10	1	8	1	55*
Brc1cccc(-c2nnn3c2nc(NCc2ccc4c(c2)OCO4)c2ccccc23)c1	/	0	3	/	/
CCOC(=O)C1=C(CN2CCN(c3ccccc3F)CC2)NC(=O)NC1c1ccc(OC)cc1 (stereo unspecified)	/	-1	-11	/	/
Cc1cc(CN2CCCC(C(=O)Nc3cccc(-n4cccn4)c3)C2)cc(C)c1O (stereo unspecified)	-34	1	-22	-4	38*
SMILES	D2 PAM-1	D2 ag-1	D2 PAM-2	D2 ag-2	D2 antag
CCn1c(C(=O)Nc2ccccc2C(=O)OC)cc2sc(Cl)cc21	/	0	6	/	/
Cc1ccc(C)c(NC(=S)/C(=C(\[O-])c2ccc(OC(F)F)cc2)[n+]2ccccc2)c1	-4	1	11	-4	31*
Cn1c(=O)c2c(c3ccccc31)OC(=O)CC2c1cccc(F)c1 (stereo unspecified)	/	1	5	/	/
CCOC(=O)c1c(SCC(=O)Nc2nc3ccc(C)cc3s2)nc(=O)[nH]c1C	/	0	17	/	/
Cc1c(C(=O)O)sc2ncnc(N3CCCCC3C)c12 (stereo unspecified)	-14	0	33*	0	-1
Cn1c(=O)c(NCCO)c2c3c(cccc31)C(=O)c1ccccc1-2	-8	126*	-26	-4	82*
COc1ccc(NC(=O)C(=O)NCC(c2cccnc2)N2CCc3ccccc3C2)cc1 (stereo unspecified)	/	-1	-3	/	/
Cc1ccc2[nH]c3c(c2c1)CN(C(=O)CN1CC(C)OC(C)C1)CC3 (stereo unspecified)	15	2	-4	0	5
Cc1ccc(-c2nnc(Nc3ccc(Br)cc3)c3ccccc23)cc1S(=O)(=O)N1CCOCC1	/	0	/	/	/
CCc1ccccc1NC(=O)C(=O)NCCCN1CCOCC1	/	1	3	/	/
COc1ccc(NC(=O)CSc2nc3c(oc4ccccc43)c(=O)n2-c2ccccc2)cc1OC	/	0	14	/	/
C/C(O)=C(/C=Nc1ccccc1)C(=O)Nc1ccccc1	-1	1	11	-3	33*
CC1CCN(C2CCN(S(=O)(=O)c3ccc(F)cc3)CC2)CC1	-14	1	-8	-1	9
COc1cccc(CNC(=O)c2cc3c(=O)n(Cc4cccnc4)ccc3nc2C)c1	/	-1	-4	/	/
CC(C)(C)c1cc(C(=O)N/N=C/c2cc3c(cc2Br)OCO3)n[nH]1	-45	-2	-21	6	49*
CC(=O)c1ccc(OC(=O)COc2ccccc2Cl)cc1	-2	1	-4	-4	48*
COc1ccc(N(C)C(=O)c2cn(C3CCCCC3)c(=O)c3c2c2ccccc2n3C)cc1	/	-1	2	/	/
CN(C)c1ccc(CNn2cnnc2SCc2ccc(F)cc2)cc1	-2	-1	38*	1	-3
O=C1CCN(Cc2cccnc2)CCN1[C@H](CO)c1ccccc1	-6	0	-8	0	0
Cc1cc(NC(=O)CS(=O)(=O)c2ccc(Cl)cc2)no1	-7	0	44*	-2	2
Cn1nccc1NC(=O)Nc1ccc(Cl)cc1	-1	0	-10	-1	43*
Cc1ccc(C2N3CC4(C)CN2CC(c2ccccc2)(C3)C4=O)cc1 (stereo unspecified)	/	/	-11	/	/
Cc1ccc(C)c(Nc2ncnc3onc(C)c23)c1	/	0	-2	/	/
CCOC(=O)N/N=C/c1cc(OC)c(O)c(OC)c1	-10	0	-7	4	-15
COC(=O)c1sccc1NC(=O)c1ccc(C)s1	-4	-1	33*	-2	33*
CCn1nc(NC(=O)c2ccncc2)c2cc3ccc(C)cc3nc21	13	0	5	5	-7
